Each molecule was assayed on CSNK1D. Conditions: concentration: 1 μM, replicates: in singlicate; n = 1.
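Also: KINOMEscan kinase panel screen.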

Compared with `CN1CCN(CCCNc2nccc(-c3c(-c4ccc(F)cc4)nn4cc(C(F)(F)F)ccc34)n2)CC1` [GW621581], `CCCCc1nn2ncccc2c1-c1ccnc(Nc2ccc(N3CCN(C)CC3)cc2)n1` [GW684941] is higher in “%Inh” value: 90.6% for the first, 90.9% for the second.

Compared with `C[C@@H]1CC[C@@H](C(=O)Nc2ccccc2)CN1c1cc(-c2ccc3c(N)n[nH]c3c2)nc(N)n1` [GSK2286062], `Nc1n[nH]c2cnc(-c3ccccc3)cc12` [SB-642124] is lower in “%Inh” value: 20% for the first, 12% for the second.

Compared with `Cl.Cl.NCC(NCc1ccc(-c2ccnc3[nH]ccc23)s1)c1ccccc1` (stereo not drawn) [GSK1321565], `Cl.Cl.NCC(C(=O)Nc1cc(Br)c(-c2ccnc3[nH]ccc23)s1)c1ccccc1` (stereo not drawn) [GSK1269851] is higher in “%Inh” value: 26% for the first, 35% for the second.

Going from `COc1cccc(NC(=O)NC2CCN(c3ccnc(Nc4cc(OC)c(OC)c(OC)c4)n3)C2)c1` (stereo not drawn) [GSK1379763] to `COc1cc(Nc2nccc(N3CCC(NC(=O)Nc4cccc(C(C)=O)c4)C3)n2)cc(OC)c1OC` (stereo not drawn) [GSK1379753], the “%Inh” value rises from 0% to 3%.

Compared with `COc1cccc(C(=O)Nc2cccc(Oc3ccc4nc(NC(=O)C5CC5)cn4n3)c2)c1`, `O=C(Nc1cccc(Oc2ccc3nc(NC(=O)C4CC4)cn3n2)c1)c1ccccc1C(F)(F)F` is lower in “%Inh” value: 1% for the first, 0% for the second.

Compared with `c1ccc(-c2n[nH]cc2Nc2ccnc3ccccc23)nc1` [GW694077], `Cl.c1ccc(-c2ccc3c(Nc4ccc5[nH]ncc5c4)ccnc3c2)nc1` [GW440137] is lower in “%Inh” value: 55% for the first, 27% for the second.

First: O=C(Nc1cccc(-c2nn3ccccc3c2-c2ccnc(Nc3cccc(C(F)(F)F)c3)n2)c1)c1c(F)cccc1F [GSK292658]
Second: O=C(Nc1cccc(-c2nn3ncccc3c2-c2ccnc(Nc3ccccc3)n2)c1)c1c(F)cccc1F [GSK198271]
The “%Inh” value of the first is lower: 2% for the first, 20% for the second.

First: CSc1cccc2c(-c3ccncn3)c(-c3ccc(F)cc3)nn12 [GW514786]
Second: Fc1ccc(-c2ncn(C3CCNCC3)c2-c2ccnc(Oc3ccc(-c4ccccc4)cc3)n2)cc1 [SB-245391]
The “%Inh” value of the first is lower: 84% for the first, 96.2% for the second.

Compared with `COc1ccc(CNC(=O)NC2CCN(c3ccnc(Nc4ccc(F)cc4)n3)CC2)cc1` [GSK1379788], `O=C(Nc1ccccc1F)NC1CCN(c2ccnc(Nc3ccc(F)cc3)n2)CC1` [GSK1379800] is higher in “%Inh” value: 42% for the first, 54% for the second.

First: COCCOCCOc1cc2ncc3c4ccc(C#N)cc4[nH]c3c2cc1OC
Second: COc1cc(Nc2nccc(-c3c(-c4cccc(NC(=O)c5c(F)cccc5F)c4)nn4ccccc34)n2)cc(OC)c1OC [GSK323521]
The “%Inh” value of the first is lower: 0% for the first, 29% for the second.

First: FC(F)(F)c1ccc(/C=C/c2cncnc2Nc2ccc3[nH]c(Cc4ccccc4)nc3c2)cc1 [GW709199]
Second: Cl.c1ccc(-c2ccc3c(Nc4ccc5[nH]ccc5c4)ccnc3c2)nc1 [GW440138]
The “%Inh” value of the first is lower: 3% for the first, 13% for the second.

Compared with `O=C(O)C(F)(F)F.O=C(O)C(F)(F)F.O=c1[nH]ccc2nc(N[C@@H]3CCCNC3)nc(Nc3ccc(S(=O)(=O)N4CCOCC4)cc3)c12` [GSK2177277], `Cc1cccc(Nc2nc(N[C@H]3CCNC3)ncc2C(N)=O)c1.Cl` [GSK2197149] is lower in “%Inh” value: 98.7% for the first, 67% for the second.

First: Cc1ccc(C(=O)N2CC[C@@H](O)C2)cc1-n1c(C)cc(OCc2ccc(F)cc2F)c(Br)c1=O
Second: Cn1cc(-c2ccc3c(c2)CCN3C(=O)Cc2cccc(F)c2)c2c(N)ncnc21 [GSK2603358]
The “%Inh” value of the first is lower: 0% for the first, 20% for the second.

Compared with `COc1ccc(Nc2nccc(NCCNC(=O)c3cc4ccccc4s3)n2)cc1` [GSK1379896], `COc1ccc(Nc2nccc(N3CCC(NC(=O)Nc4cccc(OC)c4)C3)n2)cc1` (stereo not drawn) [GSK1379742] is lower in “%Inh” value: 8% for the first, 1% for the second.

Compared with `CCc1ccc(-c2ccc3c(c2)-c2c(cnn2C)S(=O)(=O)N3C)cc1`, `Nc1ncc(-c2cccnc2)c2scc(-c3ccc4c(c3)CCN4C(=O)Cc3ccccc3)c12` [GSK683281] is higher in “%Inh” value: 0% for the first, 13% for the second.

First: O=c1[nH]cc(-c2ccc(N3CCOCC3)cc2)c2sc(-c3cn[nH]c3)cc12 [GSK2276055]
Second: Cl.NC(=O)c1cccc(Nc2nccc(Nc3ccc(Oc4c(Cl)cccc4Cl)c(Cl)c3)n2)c1 [GW659009]
The “%Inh” value of the first is higher: 84% for the first, 0% for the second.

In the case of `COC(=O)Nc1nc2ccc(Oc3ccc(NC(=O)Nc4cc(C(F)(F)F)ccc4F)cc3)cc2n1C.Cl` [GW692089], the “%Inh” value is reported as 0%.

From PMC5540273 (PLoS ONE, 2017)
